Values without a mark were called inactive.
test system: Vero E6 infected with SARS-CoV-2; test: SARS-CoV-2 infection rate relative to infected DMSO; higher = more infection, active = 60 or less; settings: 24 h

Going from `CCC(CC)Nc1nc(C)c(-c2ccc(OC(F)(F)F)cc2OC)nc1OC` (10 µM) to `C=CC(=O)N1CCC(Oc2cc3c(Nc4ccc(Cl)c(Cl)c4F)ncnc3cc2OC)CC1` [poziotinib] (10 µM), the SARS-CoV-2 infection rate rises from 86.5% to 108%.

First: Clc1ccc(Nc2nnc(Cc3ccncc3)c3ccccc23)cc1 [vatalanib] (10 µM)
Second: Cc1nnc(C[C@@H]2C=C(c3ccc(Cl)cc3)c3ccccc3-n3c(C)nnc32)o1 (0.833333 µM)
The SARS-CoV-2 infection rate of the first is lower: 96% for the first, 108% for the second.

Compared with `NCCCC[C@H](NC(=O)[C@@H](Cc1cc(Br)c(O)c(Br)c1)NC(=O)N1CCC(N2Cc3ccccc3NC2=O)CC1)C(=O)N1CCN(c2ccncc2)CC1` (10 µM), `CN1CC[C@H](c2c(O)cc(O)c3c(=O)cc(-c4ccccc4Cl)oc23)[C@H](O)C1` [alvocidib] (10 µM) is lower in SARS-CoV-2 infection rate: 110% for the first, 108% for the second.

Compared with `N=C(N)NCc1cccc(I)c1` [iobenguane] (10 µM), `NNc1nncc2ccccc12` [hydralazine] (10 µM) is higher in SARS-CoV-2 infection rate: 100% for the first, 104% for the second.

First: Cc1cc(C(C#N)c2ccc(Cl)cc2)c(Cl)cc1NC(=O)c1cc(I)cc(I)c1O (stereo unspecified) [closantel] (10 µM)
Second: CN1C(C(=O)Nc2ccccn2)=C(O)c2sc(Cl)cc2S1(=O)=O [lornoxicam] (10 µM)
The SARS-CoV-2 infection rate of the first is lower: 91.5% for the first, 97% for the second.

First: O=C(O)Cc1cccnc1C(=O)O [homoquinolinic-acid] (10 µM)
Second: OCc1c[nH]c2ccccc12 [indole-3-carbinol] (10 µM)
The SARS-CoV-2 infection rate of the first is higher: 102% for the first, 94.5% for the second.

Going from `COc1nccc(-c2c(-c3ccc(F)cc3)ncn2C2CCNCC2)n1` (10 µM) to `CC1=CC(=O)c2ccccc2C1=O` [menadione] (10 µM), the SARS-CoV-2 infection rate falls from 98.5% to 91%.

Going from `C=C1C(=O)O[C@@H]2[C@H]3C(C)=CC[C@@]34O[C@@]4(C)CC[C@@H]12` [arglabin] (10 µM) to `C=C1/C(=C\C=C2/CCC[C@]3(C)[C@@H]([C@H](C)CCCC(O)(C(F)(F)F)C(F)(F)F)CC[C@@H]23)C[C@@H](O)C[C@@H]1O` [falecalcitriol] (10 µM), the SARS-CoV-2 infection rate rises from 68% to 95.5%.
